In PubChem BioAssay AID1566 (Sanford-Burnham Center for Chemical Genomics, 2009):
Screen size: about 290,000 compounds; about 1,800 (0.62%) were called active. Cut-off read from the data, not from the text of the source: active = inhibition above about 50%; inactive = the rest. The sample as a whole holds a higher share of actives than the screen did.

Assay: NOD2 signaling inhibitors, cell-based, luminescence, uHTS, HEK293 (AID 1566)
Conditions: HEK293 NOD2/NF-kB luciferase reporter, at 4 µM, active compounds read high

For `COc1ccc(-c2cnn3cc(-c4cccc(Cl)c4)cnc23)cc1`, which inhibition is on record?
Its inhibition is -3.7% (inactive).

Which inhibition does the source give for `Cc1c(/C(O)=C2/C(=O)C(=O)N(CCN3CCOCC3)C2c2cccnc2)cnn1-c1ccccc1` (centres undefined) here?
Its inhibition is 8.5% (inactive).

With `CC(=O)c1c(C)[nH]c(C(=O)Nc2nc(-c3ccc(Cl)cc3)cs2)c1C` as the compound, how does the inhibition read?
The inhibition was 31.2% (inactive).

With `O=C(O)c1cccc(NC(=O)c2cccc(S(=O)(=O)N3CCc4ccccc43)c2)c1` as the compound, how does the inhibition read?
The inhibition was -26.3% (inactive).

For `COc1ccc(-c2coc3c(C)c4oc(=O)c(CCC(=O)O)c(C)c4cc23)cc1`, which inhibition is on record?
Its inhibition is 5.8% (inactive).

For `Cc1cc(/C=C2\SC(=S)NC2=O)c(C)n1-c1cccc(O)c1`, which inhibition is on record?
Its inhibition is -226% (inactive).

For `S=C(NCc1cccnc1)Nc1cccc2ccccc12`, which inhibition is on record?
The inhibition was -6.2% (inactive).

For `COc1ccc(CNc2ncnc3c2[nH]c2ccccc23)cc1`, which inhibition is on record?
The inhibition was 23.3% (inactive).

For `CCCNC(=S)N1CCC(C(=O)c2ccc(OC)cc2)CC1`, which inhibition is on record?
The inhibition was 15.3% (inactive).

For `Cc1ccc(OCC(=O)c2cc(C)n(C3CC3)c2C)c([N+](=O)[O-])n1`, which inhibition is on record?
Its inhibition is 11.3% (inactive).

For `COc1ccc(-n2ncc3c(N4CCCCC4)ncnc32)cc1`, which inhibition is on record?
Its inhibition is 67.7% (active).

For `Cc1cc(C)c(S(=O)(=O)Nc2cc(SCC(=O)O)c(O)c3ccccc23)cc1C`, which inhibition is on record?
Its inhibition is 29.2% (inactive).

For `Cc1ccc(S(=O)(=O)c2c(N)n(CCN3CCOCC3)c3nc4ccccc4nc23)cc1C`, which inhibition is on record?
Its inhibition is -39.8% (inactive).

Which inhibition does the source give for `COc1ccc(-c2[nH]ncc2CN2CCN(c3ccccn3)CC2)c(OC)c1` here?
Its inhibition is 11.3% (inactive).

With `O=[N+]([O-])c1cc(Cc2ccccc2)cc(C=Nc2ccc(N3CCOCC3)cc2)c1O` as the compound, how does the inhibition read?
Its inhibition is 11.1% (inactive).

With `COc1ccc(-n2c(C)cc(/C=C3/SC(=S)N(C)C3=O)c2C)cc1` as the compound, how does the inhibition read?
The inhibition was 24.3% (inactive).

Which inhibition does the source give for `COc1ccc([N+](=O)[O-])c(S(=O)(=O)c2ccc(Cl)cc2)n1` here?
The inhibition was 60.3% (active).

With `O=C(COC(=O)C12CC3CC(CC(C3)C1)C2)Nc1nccs1` as the compound, how does the inhibition read?
Its inhibition is 33.4% (inactive).

Which inhibition does the source give for `O=C1c2[nH]nc(-c3ccccc3O)c2C(c2cccc(O)c2)N1Cc1ccco1` (centres undefined) here?
Its inhibition is 24.7% (inactive).

Which inhibition does the source give for `COC(=O)C(C)Oc1ccc(-c2nccc(-c3cccs3)n2)cc1` (centres undefined) here?
The inhibition was -13.1% (inactive).

With `Cc1nc(SCc2ccccc2)nc2c1CCC2` as the compound, how does the inhibition read?
The inhibition was -57.5% (inactive).

For `O=C(O)c1ccc(NCc2ccc3c(c2)OCO3)cc1`, which inhibition is on record?
The inhibition was 6.2% (inactive).

With `C/C(Cn1nnc([N+](=O)[O-])n1)=N\NC(=O)c1ccc(O)cc1` as the compound, how does the inhibition read?
Its inhibition is 37.7% (inactive).

Which inhibition does the source give for `CN(C)Cc1c(O)ccc2c(-c3ccccc3)cc(=O)oc12` here?
The inhibition was 1.4% (inactive).

Which inhibition does the source give for `COCCCN=C1NN=C(c2cc(C)n(-c3ccccc3F)c2C)CS1` here?
The inhibition was -10.1% (inactive).

For `Oc1ccc(Br)cc1CNc1ccccn1`, which inhibition is on record?
Its inhibition is -10.8% (inactive).

For `CCOC(=O)c1ccc(NC(=O)c2ccc(NC(=O)C3CCCO3)cc2)cc1` (centres undefined), which inhibition is on record?
Its inhibition is 51.3% (active).

For `Cc1c(CCC(=O)O)c(=O)oc2c(C)c3occ(-c4ccc(Br)cc4)c3cc12`, which inhibition is on record?
Its inhibition is 41% (inactive).

Which inhibition does the source give for `C=C(C)COc1ccc2c(C)c(CC(=O)N3C[C@H]4C[C@@H](C3)c3cccc(=O)n3C4)c(=O)oc2c1` here?
The inhibition was 5% (inactive).
